Measurements taken from PubChem BioAssay (NCATS).
Results filed as inconclusive are left out. Where a call stands in place of a potency, no number is given. The source made the active and inactive calls. Unless noted, the call rests on the fitted dose curve; in most records, active means well fitted curve in the direction sought with a large enough effect; inconclusive means small, poorly fitted or top-dose-only effect, or another doubt; inactive means no such curve, though single readings can be large; an effect the other way counts as inactive or inconclusive.

Experiments:
[1] = qHTS for Inhibitors of the Functional Ribonucleoprotein Complex (vRNP) of Lassa (LASV) Arenavirus: LASV Primary Screen - GLuc reporter signal (AID 1347082; calls by dose curve; tested in HEK293 reporter line; further: series mostly up to about 57 µM; nearly all actives have a fitted effect of over 60% in size)
[2] = biological target: Nucleoprotein (Lymphocytic choriomeningitis virus (strain Armstrong)) (UniProt P09992); experiment: qHTS for Inhibitors of the Functional Ribonucleoprotein Complex (vRNP) of Lymphocytic Choriomeningitis Arenaviruses (LCMV): LCMV Primary Screen - GLuc reporter signal (AID 1347086; calls by dose curve; further: nearly all actives have a fitted effect of over 70% in size; further: potency means the concentration at half of the fitted maximal effect)
[3] = qHTS for Inhibitors of the Functional Ribonucleoprotein Complex (vRNP) of Lassa (LASV) Arenavirus: Viability assay - alamar blue signal for LASV Primary Screen (AID 1347083; calls by dose curve; tested in HEK293 reporter line; further: nearly all actives have a fitted effect of over 80% in size; further: potency means the concentration at half of the fitted maximal effect)
[4] = qHTS of pediatric cancer cell lines to identify multiple opportunities for drug repurposing: Primary screen for SK-N-MC cells (AID 1347093); further: potency means the concentration at half of the fitted maximal effect
Procedure, shortened: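 Metabolically active cells were quantified by ATP-dependent luminescence (CellTiter-Glo, 15 min at room temperature) following 48 h treatment. Cells had been plated at 500-1,000 per well and settled for 5 h beforehand.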

[5] = qHTS of pediatric cancer cell lines to identify multiple opportunities for drug repurposing: Primary screen for NB-EBc1 cells (AID 1347095); further: potency means the concentration at half of the fitted maximal effect
Procedure, shortened: (§1)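 Readout: CellTiter-Glo luminescence, 48 h treatment. Controls DMSO (neutral) and bortezomib 2.3 µM final (positive). Potency and efficacy taken from primary-screen concentration-response curves.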

[6] = qHTS of pediatric cancer cell lines to identify multiple opportunities for drug repurposing: Primary screen for U-2 OS cells (AID 1347096); further: nearly all actives have a fitted effect of over 50% in size
Procedure, shortened: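 Viability after 48 h compound treatment at 37C, 500-1,000 cells/well, read as ATP luminescence with CellTiter-Glo. Primary screens used 11-point (MIPE, 0.78 nM-46 µM) or 8-point (NPC, 0.59 nM-46 µM) final concentrations; follow-up screens used 11-point dilutions.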

[7] = qHTS of pediatric cancer cell lines to identify multiple opportunities for drug repurposing: Primary screen for SK-N-SH cells (AID 1347098); further: nearly all actives have a fitted effect of over 65% in size; further: potency means the concentration at half of the fitted maximal effect
Procedure, shortened: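 Cells (500-1,000/well) rested 5 h, then received compounds for 48 h; metabolically active cells were measured by CellTiter-Glo luminescence. Final concentrations spanned up to 46 µM (MIPE, 11-point) or 0.59 nM-46 µM (NPC, 8-point) in primary screens, 11-point in follow-ups.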

[8] = qHTS for Inhibitors of the Functional Ribonucleoprotein Complex (vRNP) of Lymphocytic Choriomeningitis Arenaviruses (LCMV): Viability assay - alamar blue signal for LCMV Primary Screen (AID 1347085; calls by dose curve; tested in HEK293 reporter line; further: nearly all actives have a fitted effect of over 80% in size; further: potency means the concentration at half of the fitted maximal effect)
[9] = qHTS of pediatric cancer cell lines to identify multiple opportunities for drug repurposing: Primary screen for TC32 cells (AID 1347089); further: nearly all actives have a fitted effect of over 60% in size
Procedure, shortened: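 Measured quantity: luminescence from CellTiter-Glo, reflecting metabolically active TC32 cells following 48 h of compound. Curves came straight from multi-point titrations, with 8 or 11 points in primary and 11 in confirmatory screening.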

[10] = qHTS of pediatric cancer cell lines to identify multiple opportunities for drug repurposing: Primary screen for DAOY cells (AID 1347090); further: potency means the concentration at half of the fitted maximal effect; nearly all actives have a fitted effect of over 55% in size
Procedure, shortened: (§2)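 Viability measured as metabolically active cells via CellTiter-Glo luminescence following 48 hours of compound exposure, 11-point dilutions in confirmatory testing. 500-1,000 cells/well plated 5 hours before dosing; controls were DMSO and 2.3 µM bortezomib.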

[11] = qHTS of pediatric cancer cell lines to identify multiple opportunities for drug repurposing: Primary screen for SJ-GBM2 cells (AID 1347091); further: potency means the concentration at half of the fitted maximal effect
Procedure, shortened: as §2

[12] = qHTS of pediatric cancer cell lines to identify multiple opportunities for drug repurposing: Primary screen for A673 cells (AID 1347092); further: potency means the concentration at half of the fitted maximal effect; nearly all actives have a fitted effect of over 45% in size
Procedure, shortened: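 Cells are plated, rested 5 h, dosed by pintool, incubated 48 h, then lysed with CellTiter-Glo and read by luminescence. DMSO is the neutral control; bortezomib at 2.3 uM final is the positive control.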

[13] = qHTS of pediatric cancer cell lines to identify multiple opportunities for drug repurposing: Primary screen for BT-37 cells (AID 1347094); further: potency means the concentration at half of the fitted maximal effect
Procedure, shortened: as §1

Chain of Nucleoprotein (Lymphocytic choriomeningitis virus (strain Armstrong)) (P09992 whole entry, looked up): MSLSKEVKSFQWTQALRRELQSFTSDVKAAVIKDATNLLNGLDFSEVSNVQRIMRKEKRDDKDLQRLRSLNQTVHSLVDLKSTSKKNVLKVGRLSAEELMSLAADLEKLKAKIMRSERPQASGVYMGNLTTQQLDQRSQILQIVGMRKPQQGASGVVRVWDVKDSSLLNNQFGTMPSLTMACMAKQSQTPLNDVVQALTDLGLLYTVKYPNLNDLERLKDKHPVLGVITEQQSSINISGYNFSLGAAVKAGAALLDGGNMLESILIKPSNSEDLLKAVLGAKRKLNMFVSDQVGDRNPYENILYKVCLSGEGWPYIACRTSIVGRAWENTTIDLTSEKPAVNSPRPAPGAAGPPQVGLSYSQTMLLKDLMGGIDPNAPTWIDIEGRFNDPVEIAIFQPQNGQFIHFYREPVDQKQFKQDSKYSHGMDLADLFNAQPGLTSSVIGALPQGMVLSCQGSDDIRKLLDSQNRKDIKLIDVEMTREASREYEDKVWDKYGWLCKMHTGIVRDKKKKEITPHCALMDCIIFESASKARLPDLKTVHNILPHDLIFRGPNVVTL

For `COc1cc(NCc2ccc3nc(N)nc(N)c3c2C)cc(OC)c1OC`, which Potency [1] is on record?
Its Potency is “inactive”.

And the Potency [2]?
The Potency was “inactive”.

Which Potency [3] does the source give for `CCc1c2c(nc3ccc(OC(=O)N4CCC(N5CCCCC5)CC4)cc13)-c1cc3c(c(=O)n1C2)COC(=O)[C@]3(O)CC` here?
Its Potency is 4.32 µM (active).

And the Potency [2]?
Its Potency is 27.3 µM (active).

Which Potency [1] does the source give for `Nc1nc(N)c2nc(-c3ccccc3)c(N)nc2n1` here?
Its Potency is “inactive”.

What about the Potency [2] of the same compound?
The Potency was “inactive”.

With `CCOC(=O)C1(c2ccccc2)CCN(CCC(C#N)(c2ccccc2)c2ccccc2)CC1` as the compound, how does the Potency [3] read?
Its Potency is “inactive”.

And the Potency [4]?
Its Potency is 4.73 µM (active).

What about the Potency [5] of the same compound?
Its Potency is 18.8 µM (active).

What about the Potency [6] of the same compound?
Its Potency is “inactive”.

What about the Potency [7] of the same compound?
The Potency was “inactive”.

For `Cc1cc2c(C(C)C)c(O)c(O)c(C=O)c2c(O)c1-c1c(C)cc2c(C(C)C)c(O)c(O)c(C=O)c2c1O`, which Potency [3] is on record?
Its Potency is 30.6 µM (active).

What about the Potency [8] of the same compound?
The Potency was “inactive”.

With `Nc1nc(=S)c2[nH]cnc2[nH]1` as the compound, how does the Potency [3] read?
Its Potency is 17.2 µM (active).

Which Potency [1] does the source give for `O=C1c2cccc3c2[C@H](CCC3)CN1[C@@H]1CN2CCC1CC2` here?
The Potency was “inactive”.

And the Potency [8]?
The Potency was “inactive”.

What about the Potency [2] of the same compound?
Its Potency is “inactive”.

Which Potency [8] does the source give for `Cc1ccc(S(=O)(=O)NC(=O)NN2CC3CCCC3C2)cc1` (stereo not given) here?
The Potency was “inactive”.

What about the Potency [2] of the same compound?
Its Potency is “inactive”.

What does the source list for `CC(S)C(=O)NCC(=O)O` (stereo not given)?
Potency [1]: inactive; Potency [8]: inactive; Potency [2]: inactive

Which results are given for `CC12CC3CC(C)(C1)CC(N)(C3)C2`?
Potency [1]: inactive; Potency [8]: inactive; Potency [2]: inactive

Which Potency [1] does the source give for `CCC(=O)C(CC(C)N(C)C)(c1ccccc1)c1ccccc1` (stereo not given) here?
Its Potency is “inactive”.

What about the Potency [8] of the same compound?
The Potency was “inactive”.

And the Potency [2]?
Its Potency is “inactive”.

And the Potency [9]?
Its Potency is “inactive”.

And the Potency [10]?
The Potency was 34.7 µM (active).

What about the Potency [11] of the same compound?
The Potency was “inactive”.

What about the Potency [5] of the same compound?
Its Potency is “inactive”.

And the Potency [6]?
Its Potency is “inactive”.

Which Potency [3] does the source give for `Cc1sc2c(c1C)C(c1ccc(Cl)cc1)=N[C@@H](CC(=O)OC(C)(C)C)c1nnc(C)n1-2` here?
The Potency was 2.43 µM (active).

And the Potency [8]?
Its Potency is 1.09 µM (active).

What about the Potency [2] of the same compound?
Its Potency is 0.385 µM (active).

And the Potency [11]?
The Potency was 2.64 µM (active).

And the Potency [12]?
Its Potency is 469 nM (active).

What about the Potency [4] of the same compound?
The Potency was 0.118 µM (active).

What about the Potency [13] of the same compound?
The Potency was 1.37 µM (active).

What about the Potency [5] of the same compound?
Its Potency is 4.18 µM (active).

What about the Potency [7] of the same compound?
Its Potency is 2.41 µM (active).

With `CC1(C)O[C@@H]2[C@@H](CO[C@@]3(COS(N)(=O)=O)OC(C)(C)O[C@@H]23)O1` as the compound, how does the Potency [1] read?
The Potency was “inactive”.

And the Potency [8]?
The Potency was “inactive”.

And the Potency [2]?
Its Potency is “inactive”.
